High-throughput results deposited in PubChem BioAssay by National Center for Advancing Translational Sciences (NCATS).
This is a sample that favours compounds with a hit; in the whole collection about 11% have one here.
ALDH1A1 block: blocks purified human ALDH1A1 activity; AID 1030; P00352; Purified ALDH1A1, NADH fluorescence, propionaldehyde substrate; Potency, µM (series often up to 75.3 µM), for inactives: at the highest dose activity, negative = inhibition, most hits filed as inhibitors; actives 7.3% (n = 220,000);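 also: potency is read from the fitted curve at half-maximal effect; plate controls were no enzyme wells and a reference inhibitor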
HPGD inh: inhibitors of human 15-hydroxyprostaglandin dehydrogenase (HPGD). purified HPGD, NADH fluorescence kinetic, PGE2 substrate. Potency, µM, for inactives: at the top dose activity change, negative = inhibition, hits mostly inhibitors. actives 4.3% (n = 150,000). AID 894; also: potency is read from the fitted curve at half-maximal effect
Target sequence (P15428 whole entry, looked up): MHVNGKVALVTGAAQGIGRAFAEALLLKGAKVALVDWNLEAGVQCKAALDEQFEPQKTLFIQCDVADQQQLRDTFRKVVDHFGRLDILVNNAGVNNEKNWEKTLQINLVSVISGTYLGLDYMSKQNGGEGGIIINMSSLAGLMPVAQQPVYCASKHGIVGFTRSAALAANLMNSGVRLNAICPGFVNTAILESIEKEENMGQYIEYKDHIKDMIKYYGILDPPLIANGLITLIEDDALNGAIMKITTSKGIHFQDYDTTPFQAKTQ
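NADH formation kinetics: reaction with 30 uM PGE2 and 1 mM NAD+ (final), 20 nM enzyme, Tris-HCl pH 8 with Tween 20, after 15 min compound preincubation at room temperature. Fluorescence change, last versus first of five reads.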
PNC assembly inh: inhibitors of perinucleolar compartment assembly; PC3M PTB-GFP, PNC prevalence imaging, 16 h; hits give low values; activity change (PNC), negative = inhibition, % at 10 µM; actives 3.1% (n = 140,000); AID 2417;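 active = readout at or below -70, meaning at least 70% loss of cells showing the perinucleolar compartment, a nuclear body marking cancer cells; inconclusive = readout between -30 and a set limit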;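 also: plate controls were DMSO wells for no effect and camptothecin positive control wells for full effect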
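Compounds are pinned in duplicate onto adhered PC3M cells stably expressing GFP-tagged PTB and incubated 16 h at 37 C. Cells are then fixed, nuclei stained with Hoechst, and PNC-positive cells counted.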
Numbers without * were called inactive; ? = inconclusive; · = not tested or not shown; [ ] = remark or other dose. Unless noted, calls follow the shape of the dose curve; as a rule, active = well fitted inhibition curve with a large enough effect (not every such curve was filed as active); inconclusive = small, poorly fitted or top-dose-only effect, or another doubt; inactive = no such curve, though single readings can be large or run the other way. Unless noted, % is scaled to controls: 0 for no effect and ±100 for the full control effect.

SMILES | ALDH1A1 block | HPGD inh | PNC assembly inh
CCOC(=O)c1cc(-c2ccc(OC)cc2)nn1-c1ccc(C(=O)O)cc1 | -6% | · | ·
COc1cc(OC)cc(C(=O)NC(=S)Nc2cccnc2)c1 | ? | -7% | 2
O=C1CC(C(=O)Nc2ccc(Cl)cc2)n2ncnc2N1 (configuration not stated) | -9% | · | ·
CCCCOc1cccc(C(=O)NC(=S)Nc2cccnc2)c1 | 25µM* | -12% | -10
CN(C)C(CNc1nnnn1-c1ccccc1)c1ccco1 (configuration not stated) | -7% | -3% | -90*
O=C(NCc1cccs1)c1ccccc1C(=O)NCc1cccs1 | 4% | -4% | 31
CCCN1CNC(=S)N(Cc2ccccc2)C1 | 5% | 2% | 34
COc1ccccc1-n1cnnc1SCC(=O)N1CC(=O)Nc2ccccc21 | 4.5µM* | -5% | ?
COC(=O)CCCCC1SCC(NC(=O)c2ccccc2)C1=O (configuration not stated) | -2% | · | ·
Cc1ccc(S(=O)(=O)NCc2ccc(C(=O)N3CCCC3)cc2)cc1 | ? | 20µM* | 50
Cc1ccc(C(=O)NNC(=O)c2ccc(C)cc2)cc1 | 18% | · | ·
Nc1[nH][nH]c(=O)c1N=Nc1cccc(Cl)c1 | 4% | · | ·
COc1ccc(C)cc1N(CC(=O)N/N=C/c1ccccc1C(=O)O)S(=O)(=O)c1ccccc1 | 18% | · | ·
O=P(C1=C(N2CCOCC2)/C(=C\c2ccccc2)CC1)(N1CCOCC1)N1CCOCC1 | -6% | -17% | ?
O=C1NC(=O)c2cc(NC(=O)C3CCCO3)ccc21 (configuration not stated) | ? | ? | -6
Cc1ccc(S(=O)(=O)N2CCN(S(=O)(=O)N3CCOCC3)CC2)c(C)c1 | 13µM* | -10% | -14
CCOC(=O)C(C)n1cnc2c(nnn2Cc2ccc(C)cc2)c1=O (configuration not stated) | 9% | -8% | ?
CC[C@@]1(O)CC2CN(CCc3c([nH]c4ccccc34)[C@](C(=O)OC)(c3cc4c(cc3OC)N(C)C3[C@@](O)(C(=O)OC)C(OC(C)=O)[C@]5(CC)C=CCN6CC[C@@]43C65)C2)C1 (some centres not stated) | 0% | -4% | ·
Cc1cc(/C=N/NC(N)=S)c(O)c(/C=N/NC(N)=S)c1 | 457% | · | ·
Cc1ccc(C(=O)Nc2cccc(Oc3ccccc3)c2)o1 | 0% | 20µM* | 24
Cc1nnc(NC(=O)C2CCN(S(=O)(=O)c3ccc(Cl)cc3)CC2)s1 | 1% | · | ·
CCC1CCCCN1C(=O)c1sc2nc(C)nc(N(CC)CC)c2c1C (configuration not stated) | 1% | · | ·
O=C(CN1CCOCC1)Nc1ccc(N2CCN(c3ccccc3)CC2)c(F)c1 | -5% | · | ·
CSc1ccc(C(=S)N2CCN(C)CC2)cc1 | 32µM* | 28µM* | 34
CSc1ncccc1C(=O)OCC(=O)c1cc(C)n(CC2CCCO2)c1C (configuration not stated) | 2% | · | ·
SMILES | ALDH1A1 block | HPGD inh | PNC assembly inh
COC(=O)Nc1[nH]ncc1[N+](=O)[O-] | 4% | · | ·
CCC(C(=O)Nc1cc(Cl)c(OC)cc1OC)c1ccccc1 (configuration not stated) | 20µM* | · | ·
CC1=C(C(=O)OC(C)C)C(c2ccccc2)NC(=S)N1C (configuration not stated) | ? | -11% | ?
Cc1sc2ncnc(OCC(=O)NC(C)C(C)C)c2c1C (configuration not stated) | 0% | · | ·
CNC(=O)c1ccc(NC(=O)/C=C/c2cccc(F)c2)cc1 | 3% | · | ·
O=S(=O)(c1ccc(-c2nnc(SCc3ccccc3)o2)cc1)N1CCCC1 | -15% | -9% | 3
O=C(c1cnccn1)N1CCC[C@@]2(CCN(Cc3nccs3)C2)C1 | -1% | -10% | ·
CCCCN1CSC(=S)N(Cc2ccccc2)C1 | 3.5µM* | -21% | ·
O=[N+]([O-])c1cc(C(F)(F)F)ccc1-n1nnc2ccccc21 | 8% | · | -20
CCN(CC)CC(=O)N1c2ccccc2CCc2ccc(NC(=O)c3cc(OC)c(OC)c(OC)c3)cc21 | -9% | · | ·
Cc1ccccc1-c1nsc(SCC(=O)NCc2ccc3c(c2)OCO3)n1 | 22µM* | -18% | 24
CC1CCCCN1C(=O)COc1ccc(F)cc1 (configuration not stated) | 2% | · | ·
CC(C)C(c1nnnn1Cc1cccs1)N1CCN(c2ccccc2)CC1 (configuration not stated) | ? | -1% | -27
COc1ccc(-c2nc3cnc(OC)nc3n(CCC#N)c2=O)cc1 | -15% | · | ·
N#CC1=C(SCC(=O)c2ccccc2)NC2=C(C(=O)CCC2)C1c1ccco1 (configuration not stated) | 8.9µM* | ? | -89*
COc1cccc(NS(=O)(=O)c2ccc3[nH]cc(C(=O)NC4CC4)c(=O)c3c2)c1 | 15% | -10% | 6
O=[N+]([O-])c1cc2c(cc1/C=N\NS(=O)(=O)c1ccccc1)OCO2 | 1.6µM* | -27% | -3
C#CCCCCCCCCCCCC(O)CC(O)COC(C)=O (configuration not stated) | 14µM* | -24% | ·
COc1cc(/C=N/NC(=O)c2[nH]nc3c2CCc2ccccc2-3)ccc1O | ? | -19% | 36
Cn1cc(Cl)c(C(=O)Nc2nc3ccc([N+](=O)[O-])cc3s2)n1 | 9% | · | ·
COC(=O)c1ccccc1NC(=O)C(=O)NCC1CCCO1 (configuration not stated) | ? | -6% | -1
Cc1ccccc1Nc1nc(N)nc(CSCc2c(C)noc2C)n1 | 14µM* | -17% | ?
O=C(O)CCC(=O)OC[C@@H](NC(=O)C(Cl)Cl)C(O)c1ccc([N+](=O)[O-])cc1 (some centres not stated) | -14% | -2% | ·
NS(=O)(=O)c1ccc(CNC(=S)Nc2ccc(F)c(Cl)c2)cc1 | -21% | · | ·
COCCNC(=O)CS(=O)(=O)Cc1nc(-c2ccc(C)cc2)oc1C | -3% | -19% | ?
SMILES | ALDH1A1 block | HPGD inh | PNC assembly inh
O=C(NCC1CCCO1)c1ccc(COc2ccc(Br)cc2)cc1 (configuration not stated) | ? | 7.1µM* | -19
COc1ccc(OC)c(C2SCCN2S(C)(=O)=O)c1 (configuration not stated) | -5% | -9% | 27
N#CC1=C(N)SC(N)=C(C#N)C1c1ccnc2ccccc12 | ? | 16µM* | -14
S=C(c1ccc(Br)cc1)N1CCN(Cc2ccccc2)CC1 | ? | 32µM* | 81
CCn1ncc(CNC(=O)CCCSc2nc(-c3ccco3)cc(C(F)(F)F)n2)c1C | ? | -6% | -24
CCOc1cc(/C=C2/SC(=S)NC2=O)ccc1OC(=O)c1ccco1 | 8.9µM* | · | ·
O=C(CCCl)N(Cc1nc2ccccc2c(=O)[nH]1)Cc1cccs1 | -7% | · | ·
Cc1ccc(C(=O)CSc2nnc(CNc3nc(-c4ccccc4)cs3)n2C)cc1 | 14µM* | -21% | 12
O=C(CN(C(=O)CNS(=O)(=O)c1ccccc1)c1ccc2c(c1)OCCO2)NCc1ccco1 | 2% | -5% | -18
Cc1ccc(OCc2nnc(NC(=O)c3ccco3)s2)cc1 | 2% | -9% | ?
